Measured values taken from PubChem BioAssay (Tox21).
Records with an inconclusive call do not appear. Entries that show only a call come without a potency. Calls of active or inactive are those of the source. Calls follow the shape of the full dose curve.

Test: p53 small molecule agonists, cell-based qHTS assay with rat liver microsomes (AID 1963578)
Outline: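 p53RE-bla cells, 4,000/well, pre-incubated 5 h, then given compounds plus rat liver microsomes (0.5 mg/mL final) and NADPH (0.5 mg/mL final). Incubation 16 h at 37 C; beta-lactamase reporter read by LiveBLAzer fluorescence after 2 h at room temperature.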
Potency is read from the fitted curve at half-maximal effect.

C=C(C)C(=O)OCC(CC)CCCC (stereo not given)
Potency: inactive

ClCc1ccccn1
Potency: inactive

O=c1n(Cl)c(=O)n(Cl)c(=O)n1Cl
Potency: inactive

O=C1CCCO1
Potency: inactive

CN(C)c1ccc(C(=O)c2ccc(N(C)C)cc2)cc1
Potency: inactive

CCNc1nc(NC(C)C)nc(OC)n1
Potency: inactive

COC(=O)[C@@H](N)CCCN/C(N)=N/[N+](=O)[O-]
Potency: inactive

C[C@]12CCC(=O)C=C1CC[C@@H]1[C@@H]2CC[C@]2(C)C(=O)CC[C@@H]12
Potency: inactive

O=NN1CCCCCC1
Potency: inactive

CCC[N+](=O)[O-]
Potency: inactive

CC(C)(O)C#N
Potency: inactive

CCCCCCC1CCOC1=O (stereo not given)
Potency: inactive

Cl[C@H]1OCCO[C@@H]1Cl
Potency: inactive

CC(C)Nc1ccc(Nc2ccccc2)cc1
Potency: inactive

CC(C)Oc1cc(-n2nc(C(C)(C)C)oc2=O)c(Cl)cc1Cl
Potency: inactive

CCCCCCCCCCCC#N
Potency: inactive

O=C(O)COc1ccc(Cl)cc1Cl
Potency: inactive

BrC(Br)Br
Potency: inactive

O=C(O)C(F)(F)C(F)(F)C(F)(F)C(F)(F)C(F)(F)C(F)(F)C(F)(F)C(F)(F)F
Potency: inactive

c1ccc(N=Nc2ccccc2)cc1
Potency: inactive

Clc1nc(Cl)nc(Cl)n1
Potency: inactive

CCCCOCCOC(C)=O
Potency: inactive

CC[N+](=O)[O-]
Potency: inactive

CCOCN(C(=O)CCl)c1c(C)cccc1CC
Potency: inactive

O=[N+]([O-])c1cc(Cl)ccc1Cl
Potency: inactive

O=S1OCC2C(CO1)C1(Cl)C(Cl)=C(Cl)C2(Cl)C1(Cl)Cl (stereo not given)
Potency: inactive

C=C(Cl)CCl
Potency: inactive

C=CC(=O)OCC(CC)(COC(=O)C=C)COC(=O)C=C
Potency: inactive

Oc1ccc(C(c2ccc(O)cc2)(C(F)(F)F)C(F)(F)F)cc1
Potency: inactive

Nc1ccc(Cl)cc1
Potency: inactive

COC(C)(C)CCCC(C)C/C=C/C(C)=C/C(=O)OC(C)C (stereo not given)
Potency: inactive

BrCCc1ccccc1
Potency: inactive

C=CC(=O)OCC(C)C
Potency: inactive

CCOP(=O)(CN(CCO)CCO)OCC
Potency: inactive

CN(C)N=O
Potency: inactive

Cc1cccc(N)c1
Potency: inactive

O=P(O)(O)CN(CP(=O)(O)O)CP(=O)(O)O
Potency: inactive

CC(C)=CC1C(C(=O)OCc2cccc(Oc3ccccc3)c2)C1(C)C (stereo not given)
Potency: inactive

O=c1[nH]c(=O)[nH]c(=O)[nH]1
Potency: inactive

O=P(O)(Oc1ccccc1)Oc1ccccc1
Potency: inactive

O=NN1CCOCC1
Potency: inactive

CCOP(=S)(OCC)Oc1ccc2c(C)c(Cl)c(=O)oc2c1
Potency: inactive

CC(=O)CC(c1ccc(Cl)cc1)c1c(O)c2ccccc2oc1=O (stereo not given)
Potency: inactive

CC(C)(c1ccccc1)c1ccc(O)c(C(C)(C)c2ccccc2)c1
Potency: inactive

c1ccc(-c2ccccc2)cc1
Potency: inactive

CC(C)(c1ccc(OCC2CO2)cc1)c1ccc(OCC2CO2)cc1 (stereo not given)
Potency: inactive

Cc1cccc(C#N)c1
Potency: inactive

CC(C)OS(C)(=O)=O
Potency: inactive

CC(=O)CCC(C)=O
Potency: inactive

CNC(=O)Oc1cccc2ccccc12
Potency: 32.4 µM (active)

O=c1ccc(=O)[nH][nH]1
Potency: inactive

C/C(=N\NC(=O)Nc1cc(F)cc(F)c1)c1ncccc1C(=O)O
Potency: inactive

CC(=O)C(C)(C)C
Potency: inactive

COc1ccc2c3c1O[C@H]1[C@H](O)CC[C@H]4[C@@H](C2)N(C)CC[C@@]341
Potency: inactive

NC(=O)CF
Potency: inactive

O=C(NCc1cccnc1)Nc1ccc([N+](=O)[O-])cc1
Potency: inactive

Oc1ccc(Cl)c(Cl)c1
Potency: inactive

Cc1cccc(N)c1N
Potency: inactive

Oc1cc(Cl)ccc1Oc1ccc(Cl)cc1Cl
Potency: inactive

CCCCC(CC)COC(=O)c1c(Br)c(Br)c(Br)c(Br)c1C(=O)OCC(CC)CCCC (stereo not given)
Potency: inactive
